Cruzain inh noDet = inhibitors of Trypanosoma cruzi cruzain without detergent; purified cruzain, Z-FR-AMC fluorescence, no detergent; P25779; Potency, µM, actives largely listed as inhibitors; 200,000 tested, 2.3% active; note: nearly all actives have a fitted effect of over 40% in size
Target sequence (P25779 123-467 limits assumed): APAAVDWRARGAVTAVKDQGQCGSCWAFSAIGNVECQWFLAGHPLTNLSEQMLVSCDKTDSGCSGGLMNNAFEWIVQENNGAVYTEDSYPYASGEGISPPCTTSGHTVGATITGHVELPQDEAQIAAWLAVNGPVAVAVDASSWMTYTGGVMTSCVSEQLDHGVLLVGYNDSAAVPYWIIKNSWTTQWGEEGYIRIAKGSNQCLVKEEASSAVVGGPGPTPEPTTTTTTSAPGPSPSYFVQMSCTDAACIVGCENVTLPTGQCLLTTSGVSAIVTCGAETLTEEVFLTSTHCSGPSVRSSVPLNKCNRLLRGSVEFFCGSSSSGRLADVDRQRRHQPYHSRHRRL
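Detergent-free condition (0.00005% Triton X-100) in acetate buffer pH 5.5 with DTT. 1.5 nM enzyme and compound were pre-mixed 15 min, then 2 uM Z-FR-AMC substrate added; reaction progress from fluorescence change between first and third reads (60 s).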
Cruzain inh Det = inhibitors of Trypanosoma cruzi cruzain with detergent. Potency, µM, most hits filed as inhibitors. purified cruzain, Z-FR-AMC fluorescence, 0.01% Triton. P25779. 200,000 tested, 0.43% active; note: nearly all actives have a fitted effect of over 40% in size
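Read-out: AMC fluorescence (360 nm excitation, 450 nm emission), four reads over 2 min, first-to-third difference used. Conditions: cruzain 1.5 nM, Z-FR-AMC 2 uM, pH 5.5 acetate, 5 mM DTT, 0.01% Triton X-100.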
Hits are given with their value; - = inactive; ? = inconclusive. Rows were chosen to be rich in hits. Some 2.4% of all compounds tested hit in one or more screens of this group. Calls come from the whole dose curve; as a rule, active = well fitted curve in the direction sought with a large enough effect; inconclusive = small, poorly fitted or top-dose-only effect, or another doubt; inactive = no such curve, though single readings can be large; an effect the other way counts as inactive or inconclusive.

SMILES	Cruzain inh noDet	Cruzain inh Det
O=C(OCC1CCCO1)c1ccc2c(c1)N(Cc1ccccc1Cl)C(=O)c1ccccc1S2(=O)=O (stereo not drawn)	-	-
CN1CCN(NC(=O)CN2C(=O)/C(=C/c3ccccc3F)SC2=S)CC1	-	-
ClCCCCl	-	-
O=C(CSc1nc2ccccc2s1)N1c2ccccc2Sc2ccc(C(F)(F)F)cc21	10µM	-
COc1ccc(C(=O)Nc2ccc(C(=O)OCC(=O)c3ccccc3)cc2)cc1	6.3µM	-
COc1cccc(OCc2nnc(SCC(=O)N3c4ccccc4Sc4ccc(Cl)cc43)o2)c1	?	-
Cc1ccc(C2C3=C(CCCC3=O)Nc3[nH]c(=S)[nH]c(=O)c32)cc1 (stereo not drawn)	-	-
CCCCN(CC)CCCNC(=O)CS(=O)(=O)Cc1nc(-c2ccc(C)cc2)oc1C	-	-
CC(=O)Nc1ccc(S(=O)(=O)NNC(=O)c2cc3c4ccccc4n(C)c3s2)cc1	-	22µM
Cc1c(C(=O)NCC2COc3ccccc3O2)oc2ccc(S(=O)(=O)N3CCOCC3)cc12 (stereo not drawn)	-	-
COc1ccc(N2C(=O)CC(Nc3ccc(C)cc3)C2=O)cc1 (stereo not drawn)	?	-
O=c1c2ccccc2nc2n1CCCCC2	-	-
CC(C)CCn1c(SCC(=O)N2CC(=O)Nc3ccccc32)nc2scc(-c3cccs3)c2c1=O	13µM	-
O=C(Cn1c2ccccc2c(=O)c2ccccc21)N/N=C/c1cc([N+](=O)[O-])ccc1N1CCCCCC1	6.3µM	-
COc1cccc(Cn2c(=O)c(-c3cccc(C#N)c3)nc3cnc(Nc4ccccc4)nc32)c1	-	-
COc1ccccc1NS(=O)(=O)c1cc(NC(=O)/C=C/c2cccs2)ccc1N1CCOCC1	25.1µM	-
O=C(Nc1ncc(Cc2ccccc2Cl)s1)c1ccc([N+](=O)[O-])cc1	?	-
O=C(Cn1cnc2ccccc2c1=O)Nc1ccc2c(c1)CCC2	-	-
N=C1S/C(=C\c2ccccc2F)C(=O)N1c1ccc(F)cc1	?	-
COc1cccc(-c2cc(C(F)(F)F)n3nc(C(=O)N4CCC5(CC4)OCCO5)cc3n2)c1	?	-
CCOC(=O)N1CCN(C(=O)Nc2ccc(Cl)cc2Cl)CC1	-	-
COc1ccc(C(=O)COC(=O)c2ccc(NC(=O)c3ccccc3)cc2)cc1	13µM	-
N#Cc1cccc(NC(=O)CSc2ccccc2)c1	-	-
COc1ccccc1N1CCN(C(=O)CSc2nnc3c4ccccc4nc(Cc4ccccc4)n23)CC1	-	-
Cc1cccc(C)c1NC(=O)Cn1nnc(-c2ccc(N3CCOCC3)cc2)n1	20µM	-
SMILES	Cruzain inh noDet	Cruzain inh Det
COc1cccc(-n2c(SCC(=O)Nc3ccc4c(c3)OCO4)nc3c([nH]c4ccccc43)c2=O)c1	16µM	-
COc1ccc(C)cc1NC(=O)Nc1ccccc1OCc1cc(=O)n2ccccc2n1	?	-
COc1cc(/C=C/c2ccc3cccc(OC)c3n2)c(OC(C)=O)c([N+](=O)[O-])c1	?	-
OCCNc1nc(Nc2ccccc2)nc2ccccc12	16µM	?
N#Cc1cc2c(=O)n3ccccc3nc2n(CCN2CCOCC2)c1=O	-	-
c1ccc(N/N=C(\Cc2nc3ccccc3[nH]2)c2ccccc2)cc1	-	-
Cc1ccc(Cn2c(SCc3ccc(C(=O)N4CCCCC4)cc3)nc3ccncc32)cc1	-	-
CCOC(=O)c1sc2ccccc2c1S(=O)(=O)N1CCN(c2ccccc2F)CC1	-	-
O=[N+]([O-])c1ccc(N2CCN(S(=O)(=O)c3ccc4ccccc4c3)CC2)cc1NCC1CCCO1 (stereo not drawn)	15.8µM	-
CCC1=C2CC[C@H]3C(=O)N(c4ccccc4)C(=O)[C@H]3[C@H]2[C@@]2(Cc3ccccc3)C(=NCCOC)OC(=O)N2C1=O	?	-
CC(C)(C)c1ccc(C(=O)NCCc2csc3nc(-c4ccccc4F)nn23)cc1	-	-
CCn1c(CNc2ccc(F)cc2)nnc1SCCN1CCCCC1	-	-
COC(=O)C(CCSC)NC(=O)c1cc2c(n(-c3ccc(Cl)cc3)c1=O)CCCC2=O (stereo not drawn)	-	-
c1ccc(-n2nnnc2-n2cnc3ccccc32)cc1	-	-
CCOC(=O)c1c(NC(=S)Nc2ccccc2)sc2c1CCCCC2	-	-
Cc1c(Cl)cccc1NC(=O)CCn1nc(C)c2c(C)n(-c3ccccc3)nc2c1=O	-	-
Cc1cnn(C(=S)NCc2ccc(Cl)cc2)c1	-	-
CCOC(=O)c1c(NC(=O)Cn2nc([N+](=O)[O-])c(Br)c2C)sc2c1CCC(C)C2 (stereo not drawn)	12.6µM	-
CC(C)(C)C(=O)Cn1c(=O)n(CCCCCC(=O)NCc2ccccc2Cl)c(=O)c2sccc21	-	-
CCCCOC(=O)Cn1c(=O)c2c(nc3n2CCCCN3c2ccc(C)cc2)n(C)c1=O	-	25µM
O=[N+]([O-])c1ccccc1N/N=C\c1ccccc1Cl	20µM	-
